Experimental findings from ChEMBL document CHEMBL1961873, “Compounds: GSK PKIS; Assays: Nanosyn kinase panel” (2012) are described below.

Test [1] deals with Sphingosine kinase 1 (Homo sapiens) (UniProt Q9NYA1). Particulars: at 1 µM.
Test [2] deals with T1, Sphingosine kinase 2 (Homo sapiens) (UniProt Q9NRA0).
T1 sequence (whole entry): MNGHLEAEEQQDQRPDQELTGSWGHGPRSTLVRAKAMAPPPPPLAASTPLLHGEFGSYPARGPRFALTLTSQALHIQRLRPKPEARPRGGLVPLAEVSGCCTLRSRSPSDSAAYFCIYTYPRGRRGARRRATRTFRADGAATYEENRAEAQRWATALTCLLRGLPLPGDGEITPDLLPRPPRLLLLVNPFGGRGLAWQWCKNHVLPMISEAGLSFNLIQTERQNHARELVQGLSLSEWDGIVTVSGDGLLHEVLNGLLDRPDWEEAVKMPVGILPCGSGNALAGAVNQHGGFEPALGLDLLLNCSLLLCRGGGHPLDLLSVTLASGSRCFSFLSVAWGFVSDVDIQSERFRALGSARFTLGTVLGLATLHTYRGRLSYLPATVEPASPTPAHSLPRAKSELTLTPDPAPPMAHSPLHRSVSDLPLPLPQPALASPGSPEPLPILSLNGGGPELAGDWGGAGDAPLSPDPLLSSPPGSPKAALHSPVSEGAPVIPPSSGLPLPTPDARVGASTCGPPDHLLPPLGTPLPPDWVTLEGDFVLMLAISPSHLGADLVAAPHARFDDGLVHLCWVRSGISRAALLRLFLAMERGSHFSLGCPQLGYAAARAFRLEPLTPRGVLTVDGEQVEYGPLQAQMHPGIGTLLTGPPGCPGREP
Particulars: at 0.1 µM.

The target in test [3] is T1, Sphingosine kinase 2 (Homo sapiens). As to conditions: at 1 µM.
For test [4], the target named is Casein kinase II subunit alpha (Homo sapiens) (UniProt P68400). As to conditions: at 0.1 µM.
For test [5] the target is unchanged. Particulars: at 1 µM.
The target of test [6] is T2, Inhibitor of nuclear factor kappa-B kinase subunit alpha (Homo sapiens) (UniProt O15111).
T2 sequence (whole entry): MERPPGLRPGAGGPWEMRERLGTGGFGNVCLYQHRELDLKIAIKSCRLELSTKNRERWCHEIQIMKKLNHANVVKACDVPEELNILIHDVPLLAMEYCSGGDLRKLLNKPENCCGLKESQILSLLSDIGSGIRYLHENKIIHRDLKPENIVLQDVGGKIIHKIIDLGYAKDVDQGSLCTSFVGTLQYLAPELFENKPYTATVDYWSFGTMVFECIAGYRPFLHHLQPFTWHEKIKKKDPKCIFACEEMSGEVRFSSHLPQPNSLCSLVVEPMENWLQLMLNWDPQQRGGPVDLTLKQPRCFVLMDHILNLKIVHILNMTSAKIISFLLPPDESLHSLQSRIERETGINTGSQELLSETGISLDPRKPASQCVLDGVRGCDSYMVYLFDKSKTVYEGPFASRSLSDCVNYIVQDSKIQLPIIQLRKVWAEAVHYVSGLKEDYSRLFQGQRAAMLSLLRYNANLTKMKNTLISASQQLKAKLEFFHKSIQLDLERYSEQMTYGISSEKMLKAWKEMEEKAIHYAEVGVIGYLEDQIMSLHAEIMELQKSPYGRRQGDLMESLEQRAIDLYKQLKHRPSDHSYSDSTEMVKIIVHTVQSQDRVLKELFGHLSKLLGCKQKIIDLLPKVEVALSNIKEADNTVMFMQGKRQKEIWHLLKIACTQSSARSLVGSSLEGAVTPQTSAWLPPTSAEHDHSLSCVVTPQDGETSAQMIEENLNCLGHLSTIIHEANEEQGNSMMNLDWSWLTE
Particulars: at 0.1 µM.

Test [7] addresses T2, Inhibitor of nuclear factor kappa-B kinase subunit alpha (Homo sapiens). Particulars: at 1 µM.
Test [8] addresses T3, Inhibitor of nuclear factor kappa-B kinase subunit beta (Homo sapiens) (UniProt O14920).
T3 sequence (whole entry): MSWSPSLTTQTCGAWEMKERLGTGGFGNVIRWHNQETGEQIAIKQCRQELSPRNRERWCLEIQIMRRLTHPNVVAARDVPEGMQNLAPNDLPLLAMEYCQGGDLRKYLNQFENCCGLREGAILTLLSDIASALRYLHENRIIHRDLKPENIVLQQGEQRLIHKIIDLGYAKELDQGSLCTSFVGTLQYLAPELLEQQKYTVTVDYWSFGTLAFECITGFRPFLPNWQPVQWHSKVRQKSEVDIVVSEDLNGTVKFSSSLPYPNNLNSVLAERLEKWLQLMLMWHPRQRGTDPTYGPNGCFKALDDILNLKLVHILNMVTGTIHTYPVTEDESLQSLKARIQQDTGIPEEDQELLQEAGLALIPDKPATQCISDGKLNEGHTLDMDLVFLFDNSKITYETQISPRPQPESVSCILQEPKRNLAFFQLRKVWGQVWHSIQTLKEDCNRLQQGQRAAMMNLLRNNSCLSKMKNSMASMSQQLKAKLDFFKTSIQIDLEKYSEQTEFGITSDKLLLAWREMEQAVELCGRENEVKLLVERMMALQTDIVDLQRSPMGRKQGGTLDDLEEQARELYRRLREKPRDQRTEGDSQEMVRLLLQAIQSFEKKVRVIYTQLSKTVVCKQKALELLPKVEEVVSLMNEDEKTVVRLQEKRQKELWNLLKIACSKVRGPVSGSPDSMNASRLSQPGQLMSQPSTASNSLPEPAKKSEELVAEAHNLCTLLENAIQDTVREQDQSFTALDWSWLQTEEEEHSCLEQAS
As to conditions: at 0.1 µM.

The target in test [9] is T3, Inhibitor of nuclear factor kappa-B kinase subunit beta (Homo sapiens). Particulars: at 1 µM.
The target of test [10] is T4, Inhibitor of nuclear factor kappa-B kinase subunit epsilon (Homo sapiens) (UniProt Q14164).
T4 sequence (whole entry): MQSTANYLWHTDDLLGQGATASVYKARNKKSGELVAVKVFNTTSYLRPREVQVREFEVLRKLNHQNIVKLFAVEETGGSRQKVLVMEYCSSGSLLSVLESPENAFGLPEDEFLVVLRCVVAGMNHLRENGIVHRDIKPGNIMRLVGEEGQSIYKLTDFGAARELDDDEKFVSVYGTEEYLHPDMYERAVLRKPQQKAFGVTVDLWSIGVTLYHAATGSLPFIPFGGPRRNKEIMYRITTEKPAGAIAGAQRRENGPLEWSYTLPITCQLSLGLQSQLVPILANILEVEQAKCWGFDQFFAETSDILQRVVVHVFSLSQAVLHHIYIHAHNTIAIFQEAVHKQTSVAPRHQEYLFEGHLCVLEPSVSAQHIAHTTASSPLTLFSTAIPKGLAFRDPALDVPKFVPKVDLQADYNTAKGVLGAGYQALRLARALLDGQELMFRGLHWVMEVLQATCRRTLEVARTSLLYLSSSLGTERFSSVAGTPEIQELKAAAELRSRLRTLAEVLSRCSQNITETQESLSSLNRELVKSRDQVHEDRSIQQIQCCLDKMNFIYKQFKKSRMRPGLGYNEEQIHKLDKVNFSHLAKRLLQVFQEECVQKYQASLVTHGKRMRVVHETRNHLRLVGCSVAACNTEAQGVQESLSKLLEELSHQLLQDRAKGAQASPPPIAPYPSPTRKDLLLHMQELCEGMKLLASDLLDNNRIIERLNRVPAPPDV
Particulars: at 0.1 µM.

Test [11] deals with T4, Inhibitor of nuclear factor kappa-B kinase subunit epsilon (Homo sapiens). As to conditions: at 1 µM.
In test [12] the target is T5, Serine/threonine-protein kinase Nek1 (Homo sapiens) (UniProt Q96PY6).
T5 sequence (whole entry): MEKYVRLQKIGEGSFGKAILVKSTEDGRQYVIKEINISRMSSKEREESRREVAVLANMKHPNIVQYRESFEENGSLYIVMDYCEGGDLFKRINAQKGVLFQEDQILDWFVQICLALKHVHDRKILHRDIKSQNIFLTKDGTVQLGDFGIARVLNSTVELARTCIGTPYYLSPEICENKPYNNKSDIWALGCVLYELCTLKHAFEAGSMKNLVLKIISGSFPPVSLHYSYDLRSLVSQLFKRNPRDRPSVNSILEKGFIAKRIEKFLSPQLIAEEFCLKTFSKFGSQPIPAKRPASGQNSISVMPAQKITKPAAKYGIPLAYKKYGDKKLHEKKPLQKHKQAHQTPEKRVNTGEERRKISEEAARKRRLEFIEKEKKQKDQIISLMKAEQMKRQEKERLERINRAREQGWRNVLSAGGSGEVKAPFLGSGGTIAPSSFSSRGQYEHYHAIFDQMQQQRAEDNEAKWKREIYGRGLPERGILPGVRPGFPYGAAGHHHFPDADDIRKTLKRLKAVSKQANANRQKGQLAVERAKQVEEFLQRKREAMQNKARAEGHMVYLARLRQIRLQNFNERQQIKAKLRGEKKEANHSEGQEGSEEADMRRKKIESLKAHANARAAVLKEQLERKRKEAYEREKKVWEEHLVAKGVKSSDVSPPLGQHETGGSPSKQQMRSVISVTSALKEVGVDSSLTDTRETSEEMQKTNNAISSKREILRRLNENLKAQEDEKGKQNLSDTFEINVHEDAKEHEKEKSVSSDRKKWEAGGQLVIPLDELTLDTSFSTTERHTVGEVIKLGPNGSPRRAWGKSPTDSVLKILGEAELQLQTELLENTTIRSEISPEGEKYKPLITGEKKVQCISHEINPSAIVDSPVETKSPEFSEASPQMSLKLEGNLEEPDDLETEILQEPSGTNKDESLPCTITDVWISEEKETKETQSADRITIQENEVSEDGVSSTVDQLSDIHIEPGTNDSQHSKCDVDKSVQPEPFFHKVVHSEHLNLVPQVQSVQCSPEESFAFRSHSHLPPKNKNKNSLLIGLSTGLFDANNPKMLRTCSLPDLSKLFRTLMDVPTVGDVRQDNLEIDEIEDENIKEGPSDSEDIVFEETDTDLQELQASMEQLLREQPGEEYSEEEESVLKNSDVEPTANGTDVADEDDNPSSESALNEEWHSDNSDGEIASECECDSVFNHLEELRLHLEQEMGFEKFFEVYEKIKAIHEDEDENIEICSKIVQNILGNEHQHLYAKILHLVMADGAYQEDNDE
As to conditions: at 0.1 µM.

The target of test [13] is T5, Serine/threonine-protein kinase Nek1 (Homo sapiens). As to conditions: at 1 µM.
Test [14] deals with T6, Serine/threonine-protein kinase Nek2 (Homo sapiens) (UniProt P51955).
T6 sequence (whole entry): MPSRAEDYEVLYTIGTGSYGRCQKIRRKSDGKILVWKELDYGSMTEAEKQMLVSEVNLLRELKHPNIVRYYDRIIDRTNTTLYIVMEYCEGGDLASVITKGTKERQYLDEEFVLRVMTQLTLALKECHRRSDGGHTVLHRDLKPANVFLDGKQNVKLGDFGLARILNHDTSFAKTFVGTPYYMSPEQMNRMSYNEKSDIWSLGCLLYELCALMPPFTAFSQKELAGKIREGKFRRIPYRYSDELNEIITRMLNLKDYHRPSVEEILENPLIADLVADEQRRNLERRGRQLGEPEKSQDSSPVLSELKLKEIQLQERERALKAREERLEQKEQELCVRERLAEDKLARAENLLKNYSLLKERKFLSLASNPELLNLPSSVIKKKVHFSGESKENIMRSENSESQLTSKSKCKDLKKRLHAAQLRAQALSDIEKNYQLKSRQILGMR
Particulars: at 0.1 µM.

Test [15] has as its target T6, Serine/threonine-protein kinase Nek2 (Homo sapiens). Particulars: at 1 µM.
The target of test [16] is Serine/threonine-protein kinase Nek6 (Homo sapiens) (UniProt Q9HC98). Particulars: at 0.1 µM.
Test [17] shares this target. Particulars: at 1 µM.
For test [18], the target named is Serine/threonine-protein kinase Nek7 (Homo sapiens) (UniProt Q8TDX7). Particulars: at 0.1 µM.
Test [19] has the same target. As to conditions: at 1 µM.
Test [20] concerns the target T7, Serine/threonine-protein kinase Nek9 (Homo sapiens) (UniProt Q8TD19).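 Further: reported value is the mean percent inhibition of NEK9.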
T7 sequence (whole entry): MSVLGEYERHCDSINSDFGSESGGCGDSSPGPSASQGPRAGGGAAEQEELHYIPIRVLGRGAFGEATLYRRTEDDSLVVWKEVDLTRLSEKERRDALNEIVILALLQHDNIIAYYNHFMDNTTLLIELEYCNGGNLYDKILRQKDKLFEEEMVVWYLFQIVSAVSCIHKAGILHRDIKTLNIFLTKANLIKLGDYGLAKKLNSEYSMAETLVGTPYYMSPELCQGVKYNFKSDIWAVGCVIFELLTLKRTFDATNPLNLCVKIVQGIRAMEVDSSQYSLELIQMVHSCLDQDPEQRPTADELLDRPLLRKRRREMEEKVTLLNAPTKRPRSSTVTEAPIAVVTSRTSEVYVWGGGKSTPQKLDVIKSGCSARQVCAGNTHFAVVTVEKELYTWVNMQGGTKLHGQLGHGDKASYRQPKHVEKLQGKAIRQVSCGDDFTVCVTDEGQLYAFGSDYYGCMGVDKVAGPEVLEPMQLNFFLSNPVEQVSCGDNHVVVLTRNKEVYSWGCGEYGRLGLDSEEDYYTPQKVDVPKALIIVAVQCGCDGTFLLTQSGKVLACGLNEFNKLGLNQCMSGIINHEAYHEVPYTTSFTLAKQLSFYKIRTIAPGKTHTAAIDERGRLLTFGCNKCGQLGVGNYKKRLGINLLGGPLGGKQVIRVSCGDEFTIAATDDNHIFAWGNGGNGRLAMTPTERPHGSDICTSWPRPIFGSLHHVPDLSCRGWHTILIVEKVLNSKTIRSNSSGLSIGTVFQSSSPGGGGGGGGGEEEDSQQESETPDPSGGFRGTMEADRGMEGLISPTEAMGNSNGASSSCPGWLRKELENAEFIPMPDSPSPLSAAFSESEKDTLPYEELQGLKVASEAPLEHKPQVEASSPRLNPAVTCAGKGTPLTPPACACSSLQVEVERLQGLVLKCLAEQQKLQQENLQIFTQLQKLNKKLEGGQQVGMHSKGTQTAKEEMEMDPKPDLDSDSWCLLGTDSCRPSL
Particulars: at 0.1 µM.

Chain of Casein kinase II subunit alpha (Homo sapiens) (P68400 whole entry, looked up): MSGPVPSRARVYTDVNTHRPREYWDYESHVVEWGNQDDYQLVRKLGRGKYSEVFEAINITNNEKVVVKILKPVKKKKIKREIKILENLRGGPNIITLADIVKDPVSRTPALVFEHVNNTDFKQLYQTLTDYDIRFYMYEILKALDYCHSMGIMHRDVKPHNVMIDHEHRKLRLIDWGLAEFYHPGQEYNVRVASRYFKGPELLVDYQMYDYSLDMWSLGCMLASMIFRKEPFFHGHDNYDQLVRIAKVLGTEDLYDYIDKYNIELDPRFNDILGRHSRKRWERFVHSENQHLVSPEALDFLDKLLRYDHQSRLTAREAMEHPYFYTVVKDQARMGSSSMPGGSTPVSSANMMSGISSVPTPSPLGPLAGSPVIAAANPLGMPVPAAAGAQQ
Chain of Serine/threonine-protein kinase Nek6 (Homo sapiens) (Q9HC98 whole entry): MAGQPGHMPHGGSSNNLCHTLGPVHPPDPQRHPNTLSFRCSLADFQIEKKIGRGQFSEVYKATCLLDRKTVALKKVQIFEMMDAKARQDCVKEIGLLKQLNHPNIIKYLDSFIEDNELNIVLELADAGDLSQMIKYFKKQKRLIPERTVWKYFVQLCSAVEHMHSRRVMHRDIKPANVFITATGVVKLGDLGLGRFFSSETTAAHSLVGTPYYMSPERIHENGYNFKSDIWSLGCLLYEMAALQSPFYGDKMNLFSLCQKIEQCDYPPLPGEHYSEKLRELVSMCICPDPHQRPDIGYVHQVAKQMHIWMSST
Chain of Serine/threonine-protein kinase Nek7 (Homo sapiens) (Q8TDX7 whole entry, looked up): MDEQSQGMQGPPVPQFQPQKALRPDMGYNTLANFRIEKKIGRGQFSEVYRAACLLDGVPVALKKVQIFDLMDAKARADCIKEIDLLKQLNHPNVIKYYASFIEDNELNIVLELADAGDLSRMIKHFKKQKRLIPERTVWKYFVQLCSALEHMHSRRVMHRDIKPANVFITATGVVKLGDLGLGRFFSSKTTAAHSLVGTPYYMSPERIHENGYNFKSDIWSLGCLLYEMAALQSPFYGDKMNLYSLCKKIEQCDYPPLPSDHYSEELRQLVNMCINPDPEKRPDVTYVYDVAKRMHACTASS
Chain of Sphingosine kinase 1 (Homo sapiens) (Q9NYA1 whole entry): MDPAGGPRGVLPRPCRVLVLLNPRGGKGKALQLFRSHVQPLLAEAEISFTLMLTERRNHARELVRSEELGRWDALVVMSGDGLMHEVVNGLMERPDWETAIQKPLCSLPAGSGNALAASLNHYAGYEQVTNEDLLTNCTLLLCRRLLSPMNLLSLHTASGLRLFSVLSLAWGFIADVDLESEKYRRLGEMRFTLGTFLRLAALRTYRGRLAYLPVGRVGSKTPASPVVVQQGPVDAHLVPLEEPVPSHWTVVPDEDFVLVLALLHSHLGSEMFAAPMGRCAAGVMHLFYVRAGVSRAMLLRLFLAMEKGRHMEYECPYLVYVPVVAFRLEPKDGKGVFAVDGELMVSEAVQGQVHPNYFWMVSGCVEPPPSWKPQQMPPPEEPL

Broadly, the inhibition is the change of the read-out against control, counted positive when it falls. On to `c1cnn2ncc(-c3ccnc(NCCCN4CCOCC4)n3)c2c1`, for which the inhibition in [1] was -3.67%; in test [2] it was 2.35%; in test [3], 0%; in test [4], 1.83%; in test [5], 4.66%; in test [6] it was 8.06%. Besides, the inhibition in [7] worked out at 9.01%; in test [8], 5.79%; in [9], 4.44%; in test [10] it was 9.87%; in test [11], 13.4%; in test [12], 1.91%. Moreover, the inhibition in [13] came to 0.27%; in [14], 4.15%; in test [15] it was 4.3%; in [16], 0.45%; in test [17] it was 2.66%; in test [18] it was 5.96%. In addition, the inhibition in test [19] came to 1.47%; in [20], 14.8%.
